Potency data for 40 molecules are collected here from PubChem BioAssay (Tox21).

Results filed as inconclusive are left out. Entries that show only a call come without a potency. Activity calls are given as the source filed them. The call rests on the fitted dose curve; in most records, active means well fitted cell-killing curve with a large enough effect in the repeat runs; inconclusive means weak or mixed curves, or effect the other way; inactive means no such curve, though single readings can be large or run the other way.

The test in a line: Caspase-3/7 induction in CHO-K1 cells by small molecules, qHTS cell viability counter screen (AID 1346979). Further: nearly all actives have a fitted effect of over 35% in size. As to conditions: CellTiter-Fluor fluorescence, 17 h; series mostly up to 92.4 µM. The source says: National Center for Advancing Translational Sciences [NCATS]
NIH Chemical Genomics Center [NCGC]
U.S. Environmental Protection Agency [EPA]
National Institutes of Environmental Health Sciences [NIEHS]
National Toxicology Program [NTP]
U.S. Food and Drug Administration [FDA]
Apoptosis is a process of programmed cell death and plays a central role in the development of multicellular organisms. It is a highly regulated process and induces cell death by activating caspases, which are the members of cysteine aspartic acid-specific protease (caspase) family. Caspases involved in apoptosis are classified by their mechanism of action as initiator caspases (caspase-2, -8, -9 and -10) and executioner caspases (caspase-3, -6, and -7). Inhibition of apoptosis results in number of cancers, autoimmune diseases, inflammatory diseases and viral infection. To identify small molecule compounds that induce apoptosis, a homogeneous, luminescent Caspase-Glo 3/7 assay was used. Wild type CHO-K1 cells were used to screen Tox21 libraries for identifying caspase-3/7 activity inducers. Also cytotoxicity of the compounds was tested in parallel by measuring the cell viability using CellTiter-Fluor assay system in the same wells.
Tox21 Assay Protocol Summary:
CHO-K1 cells were dispensed at 1,500 per well in 5uL of culture medium into white solid bottom 1536-well plates (Corning Life Sciences, Corning, NY) using a Multidrop Combi (Thermo Scientific, Waltham, MA) dispenser. The assay plates were incubated at 37 C and 5% CO2 for 5hr, and then 23nL of compounds dissolved in DMSO and positive control were transferred using a Pintool station (Wako, San Diego, CA). The assay plates were incubated at 37C and 5% CO2 for 17hr. For cytotoxicity read, after 16hr incubation at 37C, 1uL CellTiter-Fluor reagent (Promega Corporation, Madison, WI) was added to each well of the assay plates using Flying Reagent Dispenser (FRD, Aurora Discovery, San Diego, CA). After 1hr incubation at 37C and 5% CO2, the fluorescence signal was quantified using a ViewLux plate reader (PerkinElmer, Shelton, CT).
For `C=C(C)[C@@H]1CC=C(C)C(=O)C1`, the Potency entry is “inactive”.

On to `N#CCC(=O)NN`, for which the Potency result is “inactive”.

For the molecule `Cc1ncc([N+](=O)[O-])n1CC(C)O` (stereo not given), the Potency entry is “inactive”.

For the molecule `O=C1NC(c2ccccc2)(c2ccccc2)C(=O)N1COP(=O)(O)O`, the Potency entry is “inactive”.

For the molecule `CC(=O)OC1CCCCC1C(C)(C)C` (stereo not given), the Potency entry was “inactive”.

Consider `O=Cc1ccccc1Cl`, for which the Potency entry was “inactive”.

As for `COc1c2occc2c(OC)c2c(=O)cc(C)oc12`, the Potency result is “inactive”.

On to `CCC(=O)c1c(O)cc(O)cc1O`, for which the Potency entry was “inactive”.

As to `OC[C@H]1O[C@@H](O[C@@H]2[C@@H](CO)O[C@](O)(CO)[C@H]2O)[C@H](O)[C@@H](O)[C@H]1O`, the Potency result was “inactive”.

For `CCCCOC(=O)[C@H](C)O`, the Potency result is “inactive”.

Take `CC(C)Cn1cnc2c1c(=O)n(C)c(=O)n2C`: the Potency result was “inactive”.

Consider `O=C(Cn1ccnc1[N+](=O)[O-])NCc1ccccc1`, for which the Potency entry is “inactive”.

With `O=C(CN1CCNCC1)NC1CCCCC1`, the Potency entry was “inactive”.

Turning to `Cn1c(=O)c2c(ncn2CCO)n(C)c1=O`, the Potency entry is “inactive”.

For `CC(S)C(C)S` (stereo not given), the Potency entry is “inactive”.

On to `N#Cc1cscn1`, for which the Potency entry was “inactive”.

With `CCCc1ccc(O)cc1`, the Potency entry is “inactive”.

For `COc1cc(/C=C/C(N)=O)cc(OC)c1OC`, the Potency result is “inactive”.

For the molecule `COc1ccc(CCO)cc1`, the Potency result was “inactive”.

With `CC(C)c1ccc(C=O)cc1`, the Potency entry was “inactive”.

Regarding `OCC1CCC(CO)CC1` (stereo not given), the Potency result is “inactive”.

Turning to `CC(=O)C(C)O` (stereo not given), the Potency entry is “inactive”.

`c1ccc(B(c2ccccc2)c2ccccc2)cc1`: the Potency result is “inactive”.

For `Cc1c(NC(=O)c2cccnc2)c(=O)n(-c2ccccc2)n1C`, the Potency entry is “inactive”.

With `O=C(O)[C@H](O)c1ccccc1`, the Potency result was “inactive”.

`CO[Si](CCCn1c(=O)n(CCC[Si](OC)(OC)OC)c(=O)n(CCC[Si](OC)(OC)OC)c1=O)(OC)OC`: the Potency entry is “inactive”.

Regarding `Nc1nc(-c2ccccc2)c(Br)c(=O)[nH]1`, the Potency result was “inactive”.

With `COP(=O)(O)OP(=O)(O)OC`, the Potency entry was “inactive”.

In the case of `CCCCCCCCCCCCCCC(=O)NC(CO)CCCCCCCCCCCCCC` (stereo not given), the Potency result was “inactive”.

In the case of `CCCCCCCCCCCCCCCCCC#N`, the Potency entry is “inactive”.

On to `CCO[Si](CC)(OCC)OCC`, for which the Potency entry was “inactive”.

In the case of `CC(=O)O[C@@H]1CC2CCC1(C)C2(C)C` (stereo not given in full), the Potency entry is “inactive”.

On to `CNCCS(=O)(=O)O`, for which the Potency entry is “inactive”.

Consider `O=C(CCCl)NCCc1ccccc1`, for which the Potency entry is “inactive”.

`CN(C)CCCO[C@@H]1[C@H]2OC(C)(C)O[C@H]2O[C@@H]1C(O)CO` (stereo not given in full): the Potency result was “inactive”.

For the molecule `CCc1occc(=O)c1O`, the Potency entry is “inactive”.

`CCCCOCC(C)O` (stereo not given): the Potency entry is “inactive”.

As to `CC1CCc2c(N3CCC(O)CC3)c(F)cc3c(=O)c(C(=O)O)cn1c23` (stereo not given), the Potency entry was “inactive”.

Consider `CCNC(=O)NCc1cccc(Cl)c1`, for which the Potency entry is “inactive”.

As for `COc1ccc2c(c1)c1c3n2CCN(C)C3=NCC1`, the Potency result is “inactive”.
